Records with an inconclusive call do not appear. A call without a number means that no potency is given here. The source made the active and inactive calls. The call rests on the fitted dose curve.
Test: qHTS assay for small molecule disruptors of the mitochondrial membrane potential - cell viability (AID 720634);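 further: human HepG2 liver cancer cells; nearly all actives have a fitted effect of over 20% in size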
Settings: HepG2 viability, ATP luminescence (CellTiter-Glo), 1 h; series mostly up to 83.2 µM
Outline: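 After overnight attachment at 37 C, HepG2 cells received compound or DMSO vehicle for 1 hr. Viability is then taken from ATP-driven luminescence following a 30 min room-temperature CellTiter-Glo step.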

Row | SMILES | Potency
1 | NC1=NCC2c3ccccc3Cc3ccccc3N12 (stereo not given) | inactive
2 | Cc1cc2c(s1)Nc1ccccc1N=C2N1CCN(C)CC1 | inactive
3 | CCC(=O)c1ccc2c(c1)N(CCCN(C)C)c1ccccc1S2 | inactive
4 | CC1(C)C(=O)N(Cl)C(=O)N1Br | inactive
5 | CCN(CC)CC1CCCCN1CC(=O)N1c2ccccc2C(=O)Nc2cccnc21 (stereo not given) | inactive
6 | CC1=C(CC(=O)O)c2cc(F)ccc2/C1=C\c1ccc(S(C)(=O)=O)cc1 | inactive
7 | Cc1ccc(C)c(N)c1 | inactive
8 | CC1(O)CSC(C)(O)CS1 (stereo not given) | inactive
9 | CCN(CC)CCOc1ccc(Cc2ccccc2)cc1 | inactive
10 | CC(C)O | inactive
11 | CC1CN(c2ccccc2)NC1=O (stereo not given) | inactive
12 | O=c1[nH]c(=O)n([C@H]2C[C@H](O)[C@@H](CO)O2)cc1C(F)(F)F | inactive
13 | Cc1c[nH]c(=S)[nH]c1=O | inactive
14 | CCCCN1C[C@H](O)[C@@H](O)[C@H](O)[C@H]1CO | inactive
15 | CCCCCCOc1ccc(N)cc1 | inactive
16 | CC1=NN(c2cc(Cl)c(S(=O)(=O)O)cc2Cl)C(=O)C1N=Nc1ccc(S(=O)(=O)O)cc1 (stereo not given) | inactive
17 | CC(C)(C)C1CCCCC1=O (stereo not given) | inactive
18 | CC1=C2[C@H](/C=C(\C)C(=O)O)CC[C@@H](C)[C@H]2CC1 | inactive
19 | CN1C(=O)CC(c2ccccc2)C1=O (stereo not given) | inactive
20 | Clc1cccc(-c2cc(Cl)cc(Cl)c2)c1 | inactive
21 | CCCCCCCCc1ccc(S(=O)(=O)O)cc1 | inactive
22 | O=C(Cl)c1cccc([N+](=O)[O-])c1 | inactive
23 | C=O | inactive
24 | Cc1c(N)cccc1N | inactive
25 | COc1ccc(Nc2ccc(OC)cc2)cc1 | inactive

Reference: PubChem BioAssay (Tox21)
